About 30 (0.1%) of roughly 23,000 compounds showed an effect of 50% or more. Only a selection was taken, and strong results are over-represented in it overall. Measured potencies and affinities stand elsewhere.

The test system of this test is Pseudomonas aeruginosa. Conditions: Concentration 300 ug.mL-1; ASSAY_TEST Inhibition of Bacterial Growth; detection method Absorption (OD600); MEDIA CAMHB; plate type 384well; NBS; CORNING #3640; time 18 hr.
A word on the Inhibition: it is the drop in the measured response relative to a control, in per cent. With `CSCc1noc(CN2CCC(=O)NCC2C)n1` (stereo unspecified), the Inhibition amounted to 2.5%. As for `CCc1n[nH]c(=O)n1CC`, the figure is 16.77%; as for `O=C1C=CC(=O)N1C1CCCCC1`, 14.45%.

Regarding `O=C(c1cc(F)ccc1Br)N1CCNCC1`, the Inhibition was -21.94%. As for `CNCc1ncc(C)c(OC)c1C`, the figure is 22.51%; as for `CC(=O)NCc1ccc(C(=O)CSc2ccccn2)s1`, 23.63%; as for `CN(Cc1cccc(C#N)c1)C(=O)C1CC1`, 11.31%.

Regarding `CN(C)S(=O)(=O)NCc1ccc(Cn2ccnc2)cc1`, the Inhibition is on record as -10.43%. The value for `CC(=O)NCCCNCc1ccc(Br)c2cccnc12` was 29.22%; that for `NC(=O)CCNCc1ccc(Cl)c2cccnc12` was 17.51%; that for `OCc1cccc2ncccc12` was -43.09%. The value for `NC(=O)C1(NCc2ccc(Br)c3cccnc23)CC1` was 4.47%; that for `O=C(c1nnsc1-c1ccc(Cl)cc1)N1CCSCC1` was -1.35%; that for `CN(C)CCCC(=O)N1CCCC(CO)(CC2CC2)C1` (stereo unspecified) was -1.87%.

Consider `CC1CCN(C(=O)CCN2C[C@H](C3CC3)[C@@H](N)C2)CC1`, for which the Inhibition was 0.49%. As for `OC(CN1CCn2ccnc2C1)c1ccc(Cl)cc1` (stereo unspecified), the figure is -6.36%; as for `CSCCC(O)C(=O)NCCc1scnc1C` (stereo unspecified), -25.65%; as for `COCCN(Cc1ccccn1)C(=O)CC1CCNC1` (stereo unspecified), -0.17%.

Regarding `CN1CCOC[C@H]2CCN(C(=O)c3cccs3)C[C@H]21`, the Inhibition was -22.95%. The value for `CNC(=O)C(C)Sc1nccn1-c1ccc(OC)cc1` (stereo unspecified) was 17.22%.

In the case of `N#Cc1cccc(CN2CCCC(O)C2)c1` (stereo unspecified), the Inhibition is reported as 9.18%. The value for `CN(CCNC(=O)c1cnc[nH]1)Cc1ccc(F)cc1` was 37.03%; that for `CNC1(C(=O)OC)CCCCC1` was -2.18%; that for `Cc1cc(NC(=O)CSCC(=O)N2CCC2)no1` was 7.6%.

Consider `CCOC(=O)c1nc(C)n(C)n1`, for which the Inhibition turned out to be 10.82%. The value for `c1cc2c(cc1CNc1nnc(C3CC3)o1)OCCO2` was -5.88%; that for `O=C(CCCc1cn[nH]c1)N1CCc2ccccc2C1` was 6.06%; that for `CCCC(C)NC(=O)c1coc(C)n1` (stereo unspecified) was -6.54%.

In the case of `CCN(CC(C)C#N)C(=O)c1ccc(Br)o1` (stereo unspecified), the Inhibition was -3.61%. The value for `COC(=O)[C@@H]1CCN[C@@H]1C(C)C` was 12.69%; that for `C1CN(C2CCN(c3nnc(C4CC4)o3)CC2)CCS1` was 8.74%. As for `C=C(C)CNC(=O)Nc1cccc(N2CCNC2=O)c1`, the figure is -38.18%; as for `CCc1ccc(CN(CCO)Cc2nccn2C)nc1`, -17.17%; as for `Clc1ccc(-c2noc(CN3CCCNCC3)n2)cc1`, 46.35%. The value for `NC(=O)c1cc(N2CCCC2)ccn1` was -17.78%; that for `Fc1ccc2[nH]cnc2c1` was 26.41%; that for `CNCCC1CCCO1` (stereo unspecified) was 6.91%. Turning to `CNC1CC(=O)N(Cc2ccccc2)C1=O` (stereo unspecified), the Inhibition is listed as -1.73%. Consider `CC1(C)C[S+]([O-])CCN1C(=O)c1cccc(F)c1Cl` (stereo unspecified), for which the Inhibition is recorded as 17.16%.

As to `CCN(CC)C(=O)[C@@H]1C[C@@H](N)CN1C(=O)CS(C)(=O)=O`, the Inhibition is recorded as 7.51%. As for `Nc1ncn(S(=O)(=O)c2ccccc2)n1`, the figure is -6.3%; as for `Cc1n[nH]cc1CNCc1ccc(-n2ccnc2)nc1`, 0.04%. The value for `O=C(CC1CCCN1)c1ccco1` (stereo unspecified) was 24.64%; that for `CC(O)C(=O)NC(N)=O` (stereo unspecified) was 10.69%. As for `O=c1ccoc2ccc(F)cc12`, the figure is 24.86%.

As for `CCCn1cnnc1CNCC(=O)Nc1cnccn1`, the Inhibition is reported as 7.89%. As for `CNC(=O)NC(=O)C(C)N1CCN(c2nccs2)CC1` (stereo unspecified), the figure is 0.51%; as for `CCCc1nnc(N2CCC3(CC2)OCC(C)O3)s1` (stereo unspecified), -23.27%.

Turning to `CC(C)NC(=O)c1cn(Cc2ccc(Cl)cc2)nn1`, the Inhibition was found to be 37.8%. The value for `CCOC(=O)CNC(=O)N1CCn2cccc2C1C` (stereo unspecified) was -25.66%; that for `O=C(Cc1ccsc1)N[C@@H]1CCOC[C@H]1OCCO` was 1.98%. `c1ccc(C2=NN=C(NC3CC3)SC2)cc1`: the Inhibition stood at 6.85%. As for `O=C(Cc1cccc(O)c1)NCCn1cc(Cl)cn1`, the figure is -17.42%; as for `COc1cc(C(=O)N[C@@H]2CC[C@@H](N)C2)ccc1F`, 12.15%.

As to `N[C@@H]1CCOc2c(F)ccc(F)c21`, the Inhibition was 32.11%. As for `CC(Sc1ccccc1Cl)C(=O)NCC(=O)N(C)C` (stereo unspecified), the figure is 4.5%; as for `CCC(c1ccc(F)cc1)N1CC[S+]([O-])CC1` (stereo unspecified), 11.41%; as for `NS(=O)(=O)N(Cc1cccnc1)Cc1ccco1`, 8.52%. As for `COCCNCC(=O)Nc1cccc(CSC)c1`, the figure is 7.12%; as for `CCn1nc(C)c(CN2CCCCC(N)C2)c1C` (stereo unspecified), 14.9%.

On to `O=C(CCN1CCC(CO)CC1)Nc1ccccc1F`, for which the Inhibition stood at 3.62%. As for `Cc1noc(CN2CCN(S(C)(=O)=O)CC2)n1`, the figure is -16.86%; as for `CCS(=O)(=O)c1cncnc1N`, 19.95%.

Turning to `Cc1noc(C)c1CCC(=O)NC(C)c1ccccn1` (stereo unspecified), the Inhibition is -45.2%. As for `Cc1cc(C)cc(N2CCNCC2=O)c1`, the figure is 2.16%; as for `NC(=O)C1=NOC(CNCc2ccccc2Cl)C1` (stereo unspecified), 23%. As for `Cc1cc(C(=O)N[C@@H]2CCOC[C@H]2O)sc1C`, the figure is 10.73%.

With `COc1ccc2[nH]c(CCCN)nc2c1`, the Inhibition amounted to 28.12%. For `N[C@H]1CCCNC1=O`, the Inhibition came to 19.57%. For the compound `CCc1nc(CNC(=O)C2CCCO2)cs1` (stereo unspecified), the Inhibition is 6.65%.

With `CCS(=O)(=O)NC1CCN(C(=O)c2cccc(F)c2)C1` (stereo unspecified), the Inhibition came to 13%. As for `Cc1noc(CN(C)CCC2CCOCC2)n1`, the figure is -10.62%; as for `O=C(NCc1ccc2c(c1)OCCCO2)c1cscn1`, 14.64%; as for `NC1CC(=O)Nc2ccccc21` (stereo unspecified), 18.18%. For the compound `CC(C)C[C@@H](N)C(=O)NCc1ccc2nsnc2c1`, the Inhibition worked out at 6.42%.

On to `CC(C)C(=O)NC1CCCNC1` (stereo unspecified), for which the Inhibition was -0.49%. The value for `N#Cc1ccc(NCc2ccccc2F)nc1` was 16.68%. The value for `Cn1cnnc1CCNC(=O)c1cc(Cl)c(Cl)n1C` was 15.17%. As for `COCCC(=O)c1ccc(F)cc1`, the figure is 19.26%; as for `CCN1CCCC1CNC(=O)c1c[nH]nn1` (stereo unspecified), 16.01%; as for `Cc1cc(C)cc(NC(=O)CNCCCO)c1`, 5.1%. As for `NC1CCCc2c(F)cccc21` (stereo unspecified), the Inhibition came out at 23.88%.

Regarding `Fc1ccc2nc(N3CCCNCC3)oc2c1F`, the Inhibition is on record as 33.45%. The value for `Cc1n[nH]c(C)c1NC(=O)C(C)CN` (stereo unspecified) was 18.11%. The value for `CN(Cc1ccc2c(c1)OCO2)C(=O)c1cncs1` was 25.32%. As for `COC(=O)c1ccc(=O)n(CC(=O)NCCC(C)C)c1`, the figure is 4.64%. `O=C(NCCOc1ncccc1Cl)c1cscn1`: the Inhibition is 13.9%. The value for `COc1ccc(CN2C[C@H](O)[C@@H](N(C)C)C2)c(C)c1C` was 27.33%.

In the case of `Cc1cc(C(=O)N2C[C@H](C3CC3)[C@@H](N)C2)ccc1O`, the Inhibition is 1.32%. The value for `CC1CCN(CCNC(=O)c2cnccn2)CC1` was -12.84%; that for `CNCCN1CCOC(C)(C)C1` was 9.7%. The value for `NS(=O)(=O)c1ccc(NC(=O)Cn2ccnc2)cc1` was 5.95%. The value for `Cc1cc(C(=O)O)cc(N2C[C@H](C3CC3)[C@@H](N)C2)n1` was -2.3%; that for `CC(SCCN1CCOCC1)C(=O)N(C)C(C)C` (stereo unspecified) was 5.48%; that for `N#Cc1ccc(Br)o1` was 8.03%. As to `Cc1cccc(C)c1-n1nnnc1SCC(N)=O`, the Inhibition stood at 21.56%. The value for `CNC(=O)C1CCN(CCCOc2ccccc2)CC1` was 24.15%; that for `CCCNC(=O)CCNC(=O)NCC` was 0.02%. As for `CCc1ccc(C(=O)NC2CNC[C@@H]2OC)o1` (stereo partly specified), the Inhibition is listed as 36.32%. As for `NCC1(CCO)CCOC1` (stereo unspecified), the figure is 6.83%.

In the case of `COc1cccc(-c2ccc(CNS(N)(=O)=O)cc2)c1`, the Inhibition amounted to 23.3%. The value for `O=C(NCC1CCNCC1)c1ccncc1` was 12.69%. As for `CCN(CCn1cccn1)C(=O)CNC(=O)N(C)C`, the Inhibition is -8.78%. The value for `CCN(c1ccccc1)S(N)(=O)=O` was 5.95%; that for `COc1c(C)cnc(CNC(=O)CSC)c1C` was 1.37%. With `CN1CCC(NC(=O)CSCc2cccs2)CC1`, the Inhibition is 12.03%. The value for `CNC(=O)NC1CN(C(=O)OC(C)(C)C)C1` was -6.26%; that for `CN(C)CCCOc1cccc(CN2CC(O)C2)c1` was 2%; that for `OC1(CNCc2ccccn2)CCc2ccccc21` (stereo unspecified) was 24.9%. For `Cc1c(Cl)cccc1C(=O)NC(C)c1nnnn1C` (stereo unspecified), the Inhibition is recorded as 8.95%.

Consider `Cc1cc(N(C)C)n2nccc2n1`, for which the Inhibition was -18.53%.

With `CCN(CC)C(=O)COc1ccc(C(C)=O)c(F)c1`, the Inhibition is given as 4.67%. For the compound `COc1cn(C)c(C(=O)NCc2ccco2)cc1=O`, the Inhibition was determined as 21.6%. The value for `CC(=O)c1ccc(CNc2nccnc2C#N)nc1C` was 14.58%; that for `Cc1nc(C2CCN(C(=O)c3cn[nH]c3)CC2)no1` was -1.22%; that for `NC1CCC(NC(=O)c2ccnc(C3CC3)n2)CC1` (stereo unspecified) was 4.44%. As for `CN1CCC(CCNS(C)(=O)=O)CC1`, the figure is -4.45%; as for `CCCc1noc(C(C)Nc2cccc(C(N)=O)c2)n1` (stereo unspecified), 24.66%; as for `O=S1(=O)CCC(NCc2csc(-c3ccccn3)n2)C1` (stereo unspecified), 17.32%. The value for `CCC1CN(Cc2ccnc(N)c2)CCO1` (stereo unspecified) was 4.62%. `COCCNC(=O)CNC(=O)c1cc(C)cc(C)c1Br`: the Inhibition is 7.79%.

For `CNCCCNC(=O)CCc1ccsc1`, the Inhibition is listed as -24.67%.

As to `CCC(C)NC(=O)NCc1ccc(-n2ccnc2)nc1` (stereo unspecified), the Inhibition is 14.1%. For the compound `CN1CCN(C(=O)C2COc3ccccc3O2)CC1=O` (stereo unspecified), the Inhibition amounted to 3.72%. As for `Cc1ccccc1CNc1nnc(CO)s1`, the figure is 26.98%. For `CC1(CO)COCCN1Cc1ccccc1` (stereo unspecified), the Inhibition worked out at 11.96%. Regarding `Cc1cccc(C(=O)Nc2nnn(C)n2)c1`, the Inhibition was 2.82%.

For the compound `Cc1n[nH]c(C)c1S(=O)(=O)N1CCN(C)CC1`, the Inhibition turned out to be 33.93%.

Turning to `CCNC(=O)Nc1c[nH]nc1C1CCCNC1` (stereo unspecified), the Inhibition was determined as 15.62%. The value for `NS(=O)(=O)NCC1CCCN(CCC2CCCC2)C1` (stereo unspecified) was 13.03%. The value for `Cc1nc(CN2CCC(O)(CN3CCCC3)CC2)c[nH]1` was 20.39%.

For `O=C(C1CCCO1)N1CCN(c2cc(Br)ccn2)CC1` (stereo unspecified), the Inhibition was 3.3%. The value for `c1ccc(-c2nc3c([nH]2)CCNC3)cc1` was 7.84%; that for `CNC(=O)CN1CCCC(CO)(CC=C(C)C)C1` (stereo unspecified) was 20.92%; that for `N#Cc1ccc(CN2CCC3(CCC3O)CC2)cc1` (stereo unspecified) was 20.3%.

Take `Cc1ocnc1C(=O)NCCNC(=O)c1cccnc1`: the Inhibition came out at 1.53%.

The values are drawn from ChEMBL document CHEMBL4513160, “CO-ADD screening of MMV (CH) - Small Polar Library”.
